# Screen size: about 86,000 compounds; about 920 (1.1%) were called active. Many of the other results were omitted from the sample, so actives are more common in it than they were. Unmarked numbers belong to inactive results.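 Rule for the calls: active = viability at or below 30%; inactive = viability above 30%.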
# Assay: inhibitors of HUVEC proliferation, primary screen, cell-based, 384-well (AID 648);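 note: 100% = median luminescence of DMSO-only cell control wells on each plate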
# Conditions: CellTiter-Glo luminescence, 72 h, active compounds read low, screened at 10 µM (by protocol)
row,SMILES,viability
1,O=C1CCCc2c1[nH]c1ccc(Br)cc21,16.3% (active)
2,C=C(C)CSc1nnc(-c2ccc(C)cc2)n1N,93.8%
3,CC(C)(O)C(=O)NN(C(=O)c1ccccc1)c1cccc(Br)c1,109%
4,COc1ccc([N+](=O)[O-])cc1C1NN=C(c2cccc3ccccc23)S1 (centres undefined),81.9%
5,Cc1[nH][nH]c(=O)c1C(c1ccc(-c2ccc(Cl)cc2)o1)c1c(C)[nH][nH]c1=O,24% (active)
6,C=CCn1c(SCC(=O)/C(C#N)=C(\C)N)nc2sc(C)c(C)c2c1=O,28% (active)
7,COc1ccc(CC(=O)Nc2ccc(-c3nnc(-c4ccc(C)cc4)o3)cc2)cc1,61.7%
8,CCN(CC)C(=O)CSc1nnc(-c2cccc(OC)c2)o1,104%
9,FC(F)(F)c1nnc2ccc(N3CCN(c4ccccc4)CC3)nn12,85.4%
10,O=C(O)CSc1nccn1-c1cccc(Cl)c1,105%
11,Cc1cccc2nc(CSc3nc4[nH]ncc4c(=O)n3-c3cccc(Cl)c3)cc(=O)n12,76.9%
12,CCCCCN1CC(O)=C(c2nc(-c3ccc(Cl)cc3)cs2)C1=N,102%
13,Cc1ccc(CN2CCN(/N=C/c3ccco3)CC2)c(C)c1,104%
14,CCC(=O)Nc1sc(C(=O)N2CCCCC2)c(C)c1C#N,98.7%
15,Cc1coc2c(O)cc3c(c12)OC1(N2CCCCC2)C(=O)NCCCC31 (centres undefined),6.44% (active)
16,COn1c(=O)c(=O)n(OC)c2ccccc21,105%
17,CCN1CCc2c(C#N)c(NCc3ccccc3)nc(NCCO)c2C1,79.7%
18,COc1ccc(-c2cc(C)nc3nc(N)nn23)cc1,86.4%
19,CCC1(C)Cc2c(sc3nc(SC)nc(N)c23)CO1 (centres undefined),93.2%
20,O=C(O)[C@@H]1CCCN1c1ncnc2sc3c(c12)CCC3,99%
21,O=S(=O)(NC1CCCCC1)c1ccc(F)c2ccccc12,81.9%
22,Cc1ccc(CN(C(=O)c2sc3ccccc3c2Cl)C2CCS(=O)(=O)C2)cc1 (centres undefined),80.5%
23,COC(=O)c1sc(=S)n(-c2ccc(Cl)cc2)c1C,90%
24,CC(C)c1cc(C(=O)O)n[nH]1,90.3%
25,O=C(COc1ccc(S(=O)(=O)NCc2ccccc2)cc1)N1CCOCC1,98.2%

row,SMILES,viability
1,CCc1nnc(NC(=O)CSc2nc3ccccc3c(=O)n2CCCOC)s1,90.7%
2,CC(C)CC[n+]1ccn(C2=C([O-])c3ccccc3C(=O)/C2=N\S(=O)(=O)c2ccccc2)c1,20.6% (active)
3,Nc1c(C(=O)NCc2ccccc2)sc2nc3c(cc12)C(=O)CCC3,84.8%
4,COc1ccc(-c2cn(-c3ccc(C)cc3)c(=O)n2CC(=O)Nc2ccc(OC)c(OC)c2)cc1,92.4%
5,Cc1ccc(S(=O)(=O)/N=C(\CN2CCOCC2)N2CCOCC2)cc1,89.5%
6,COc1ccc(-c2nnc(SCC(=O)c3ccco3)n2-c2ccccc2)cc1,92.6%
7,COc1ccc(-n2c(SCC(=O)Nc3sc4c(c3C#N)CCCC4)nnc2-c2ccc(O)cc2)cc1,3.66% (active)
8,CCOC(=O)c1nnn(-c2nonc2-n2cccc2)c1CN1CCOCC1,100%
9,Cc1ccc(C(=O)NCC2CCCO2)o1 (centres undefined),106%
10,CC(C)Cn1c(N)c(C(=O)NCc2cccs2)c2nc3ccccc3nc21,3.01% (active)
11,CCCc1nc(NCc2ccc3c(c2)OCO3)c2nnn(Cc3ccccc3Cl)c2n1,73.6%
12,Cc1ccc(/C=N/NC(=O)C2=NNC(c3ccccc3)(c3ccccc3)C2)c(O)c1,25.4% (active)
13,COc1ccc(Nc2oc(-c3ccccc3Cl)nc2C#N)cc1,29.9% (active)
14,CC(C)c1ccc(OCC(O)Cn2cnc3ccccc32)cc1 (centres undefined),84.8%
15,Cc1ccc(S(=O)(=O)NCCSC(C)(C)C)cc1,103%
16,CCN(c1ccccc1)S(=O)(=O)c1ccc(C(=O)Nc2nccs2)cc1,104%
17,C=C(C)COc1ccc(-c2n[nH]c(C)c2-c2ccccc2OC)c(O)c1,23.9% (active)
18,Cc1nc2ccccc2c(=O)n1CCCn1ccnc1,92.5%
19,N=c1c2c(-c3ccccc3)c(-c3ccccc3)n(Cc3ccccc3)c2ncn1CCCO,1.91% (active)
20,O=C(NCCC1=CCCCC1)C1CCN(Cc2cnn(-c3ccccc3)c2-n2cccc2)CC1,28.4% (active)
21,Cc1ccc2oc(=O)c3cnn(CC(=O)N(Cc4ccco4)C4CCCCC4)c3c2c1,84%
22,O=C(COc1cc(Cl)c(Cl)cc1Cl)NC(=O)NC1CCCC1,88.8%
23,CC1CCC(N2CC(=O)N(Cc3ccc4c(c3)OCO4)C(c3ccc(F)cc3)C2=O)CC1 (centres undefined),104%
24,OCCN1CCOCCOCCN(CCO)CCN(CCO)CC1,105%
25,CCNS(=O)(=O)c1ccc(NC(=O)Nc2cccc(OC)c2)cc1,72.2%

row,SMILES,viability
1,Cc1[nH]n(-c2cccc(Cl)c2)c(=O)c1-c1ccc(Cl)cc1,63.2%
2,O=C1CSC2=NCN(c3ccccc3)CN12,93.5%
3,Cc1nc2c(-c3ccccc3)c(C)[nH]n2c(=O)c1Cl,12% (active)
4,COc1cccc(NC(=O)Cc2ccc(C)cc2)c1,95.9%
5,Cc1cc(N)n2nc(-c3ccc(C(C)(C)C)cc3)cc2n1,24.9% (active)
6,Oc1c(CN2CCN(c3ccc(F)cc3)CC2)cc(Cl)c2cccnc12,5.81% (active)
7,CCCC1(C(=O)OCC)NC(c2ccc(N(C)C)cc2)C2C(=O)N(c3ccc4c(c3)OCCO4)C(=O)C21 (centres undefined),104%
8,COc1ccccc1-c1nc(C#N)c(N2CCC(C(N)=O)CC2)o1,95.4%
9,O=C(NCC1CCCO1)c1ccc2ccccc2n1 (centres undefined),89.6%
10,O=C(O)CCC(=O)NCc1ccc2[nH]c3c(c2c1)CCCC3,98.8%
11,Cc1ccc(-c2noc(CC(c3ccccc3)c3ccccc3)n2)cc1,135%
12,COc1ccccc1-n1nnnc1S(=O)(=O)Cc1ccc(Cl)cc1,11.8% (active)
13,Cc1ccc(C(CC(=O)O)Nc2nc(N3CCCCC3)nc(N3CCCCC3)n2)cc1 (centres undefined),99.9%
14,Cc1ccc(C2(C(F)(F)F)N=C3Sc4cc(C)cc(C)c4N3C(=O)N2)cc1 (centres undefined),21.8% (active)
15,O=C(CC(O)(C(F)(F)F)C(F)(F)F)Nc1ccc(Cl)c(Cl)c1,3.08% (active)
16,CCn1nnnc1SCC(=O)c1ccc(C)cc1C,92.1%
17,O=C(CO/N=C/c1ccccc1O)NNC(=O)c1ccccc1Cl,97.1%
18,Cc1nc2cc(-c3ccc(F)cc3)nn2c(N2CCOCC2)c1C,98.8%
19,Cc1cc(=O)oc2cc(OCC3CC(c4ccccc4Cl)=NO3)ccc12 (centres undefined),44.4%
20,COc1ccccc1C(=O)N1CC2(C)CC1CC(C)(C)C2 (centres undefined),94%
21,COc1ccc(CCNC(=O)CN(c2ccccc2)S(C)(=O)=O)cc1OC,94.6%
22,Cc1ccc(NC(=O)CCN2CCc3ccccc3C2)cc1,103%
23,Cc1noc(/C=C/c2ccco2)c1S(=O)(=O)N1CCC(C(=O)N2CCc3ccccc32)CC1,93.3%
24,O=C(NCCN1CCOCC1)c1c(F)c(F)c(F)c(F)c1F,94.7%
25,Cc1ccc(OCC(=O)N/N=C\c2ccco2)c(C)c1,93%

row,SMILES,viability
1,CC(C)(C)n1nnnc1C(c1ccc(F)cc1)N1CCN(Cc2ccc3c(c2)OCO3)CC1 (centres undefined),89%
2,O=C(O)CCN=C1CCc2ccccc2N1,95.7%
3,Cc1ccc(O/C=C2\OC(=O)c3ccccc32)cc1,98.2%
4,COC(=O)c1nc2ccccc2s1,93.3%
5,COc1ccc(Cl)cc1C(=O)NCC#N,91.6%
6,CCCOc1ccc(N2C(=O)CC(N(CCc3ccc(S(N)(=O)=O)cc3)C(C)=O)C2=O)cc1 (centres undefined),98%
7,CCC(=O)NC(Nc1nc2ccc(C)cc2s1)(C(=O)OC)C(F)(F)F (centres undefined),101%
8,Cc1cc(NC(=O)CCC(=O)N(CC(=O)NCC2CCCO2)c2ccccc2C)no1 (centres undefined),105%
9,CCn1c(/C=C/c2ccc([N+](=O)[O-])o2)nc2ccccc2c1=O,4.01% (active)
10,Cc1nc(NC(=O)CN(C)S(=O)(=O)c2ccc(Cl)cc2)sc1C,101%
11,Clc1ccc(COn2c(-c3ccc(Cl)cc3Cl)nc3ncccc32)cc1,86%
12,Cc1[nH][nH]c(=O)c1N=Nc1ccccc1,109%
13,N#CCSc1nc2c(c(=O)n1Cc1ccccc1)C1(CCCC1)Cc1ccccc1-2,101%
14,CC(=O)Nc1ccc(NC(=O)CSCc2cnn(-c3ccccc3)c2-n2cccc2)cc1,89.5%
15,CCc1cc(=O)oc2cc(OCC(=O)N3CCCc4ccccc43)ccc12,80.5%
16,Cc1ccc(-c2csc(SCC(=O)Nc3cc(C)on3)n2)cc1,100%
17,O=C(NC1CCCCC1)c1ccc(CNc2c(N3CCOCC3)c(=O)c2=O)cc1,105%
18,C=CCn1c(N)cc(=O)nc1SCC(=O)Nc1cccc2ccccc12,103%
19,Cn1c(N)c(C(=O)COC(=O)C23CC4CC(CC(C4)C2)C3)c(=O)n(C)c1=O,99.2%
20,Cc1c(C=O)c2ccccn2c1C(=O)c1ccncc1,97%
21,CCc1c(-c2ccccc2)nc(N)c(C#N)c1-c1cccs1,102%
22,CCN(CC)C(=O)CC1(c2ccccc2OC)CCOC(C(C)C)C1 (centres undefined),103%
23,O=C(CCN1C(=O)c2ccccc2C1=O)NCCN1CCOCC1,93.8%
24,OCCCN1c2ccccc2Nc2nnc(-c3ccccc3)cc21,69.2%
